# High-throughput results: PubChem, The Scripps Research Institute Molecular Screening Center
# Shown are actives, neighbours in structure and some others; about 3.5% of the full set was active somewhere.
# MITF inh: human MITF inhibition, primary screen; O75030; AlphaScreen MITF homodimerization, bead proximity signal; inhibition, % at 2.6 µM; 650,000 tested, 0.91% active; AID 1259374; in the data active means inhibition above about 50%;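 further: 0% = vehicle wells with protein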
# GPR151 activ: activators of human GPR151; 650,000 tested, 1% active; PathHunter beta-arrestin GPR151 cells, luminescence; activation, % at 11.2 µM; in the data active means activation above about 4.9%;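 further: 0% = median of compound wells and 100% = cells with positive control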
# TEAD-YAP block: TEAD-YAP interaction inhibition. AID 1259422. inhibition, % at 9.12 µM. HEK-TIYL cells, TEAD-Gal4/YAP UAS-luciferase luminescence. 640,000 tested, 1.4% active; in the data active means inhibition above about 32%;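 further: 0% = median of test compound wells and 100% = reference inhibitor wells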
# FBW7 act: human FBW7 E3 ligase activation, primary screen. AlphaScreen FBW7–phospho-cyclin E peptide binding, activator screen. normalized activity (activation), % at 26.1 µM. 650,000 tested, 0.13% active. AID 1259310; in the data active means normalized activity above about 1.9%;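 further: purified mutant Fbw7 with reduced substrate affinity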
# Target sequence (Q969H0 whole entry, looked up): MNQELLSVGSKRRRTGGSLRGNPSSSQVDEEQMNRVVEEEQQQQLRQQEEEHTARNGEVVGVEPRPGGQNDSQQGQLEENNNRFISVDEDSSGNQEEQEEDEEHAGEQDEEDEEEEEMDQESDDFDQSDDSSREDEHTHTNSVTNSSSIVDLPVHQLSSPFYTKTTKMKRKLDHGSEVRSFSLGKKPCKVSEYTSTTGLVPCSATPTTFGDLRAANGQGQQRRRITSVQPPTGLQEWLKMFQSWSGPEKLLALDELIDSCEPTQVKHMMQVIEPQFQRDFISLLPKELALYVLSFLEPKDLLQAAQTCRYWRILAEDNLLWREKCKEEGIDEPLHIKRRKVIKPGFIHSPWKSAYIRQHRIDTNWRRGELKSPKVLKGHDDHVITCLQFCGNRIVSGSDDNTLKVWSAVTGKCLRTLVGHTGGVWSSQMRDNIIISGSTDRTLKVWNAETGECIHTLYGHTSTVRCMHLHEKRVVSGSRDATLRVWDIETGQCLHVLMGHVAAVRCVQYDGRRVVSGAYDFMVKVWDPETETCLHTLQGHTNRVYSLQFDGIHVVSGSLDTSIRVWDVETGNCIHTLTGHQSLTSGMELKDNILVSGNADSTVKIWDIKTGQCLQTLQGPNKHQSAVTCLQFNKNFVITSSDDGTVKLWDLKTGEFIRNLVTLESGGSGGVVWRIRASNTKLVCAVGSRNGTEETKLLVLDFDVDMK
# MITF inh conf: human MITF inhibition, confirmation | AlphaScreen MITF homodimerization, biotin/His-MITF beads | 4,700 tested, 16% active | inhibition, % at 2.6 µM | AID 1259372 | shares compounds with MITF inh;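 active means inhibition above a cutoff derived from the DMSO control wells, cut at about 28% in these data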;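 further: 0% = MITF dimer wells with DMSO only; inhibitors lower the bead chemiluminescence by keeping MITF from dimerizing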
# AlphaScreen DR: AlphaScreen optical interference, dose response counter-screen; 480 tested, 6% active; IC50, µM; AlphaScreen optical interference counterscreen, cell-free; AID 1259373; shares compounds with MITF inh; call rule not given here
# AS interf ctr: AlphaScreen optical interference, counter-screen; AID 1259376; shares compounds with MITF inh; 4,700 tested, 7.6% active; LysRS AlphaScreen counterscreen, signal interference, triplicate; inhibition, % at 2.6 µM;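 active means inhibition above a cutoff derived from the DMSO control wells, cut at about 30% in these data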
# * marks the source's active call; other numbers are inactive results; nt = not tested or not shown.
SMILES,MITF inh,GPR151 activ,TEAD-YAP block,FBW7 act,MITF inh conf,AS interf ctr,others
C=CCc1cc(C)ccc1OCCCCN1CCOCC1,55.8*,-1.8,2.6,0.1,14.6,19.1,
COc1ccc(CC(=O)N2CCc3cc(OC)c(OC)cc3C2COc2ccc([N+](=O)[O-])cc2)cc1OC (stereo not given),-9.2,-1.0,-12.9,0.0,nt,nt,
O=C(OC1CCOC1=O)c1ccc(S(=O)(=O)NCc2ccco2)cc1 (stereo not given),53.4*,0.8,5.7,0.1,52.4*,-8.3,AlphaScreen DR=>7.1
COc1ccc(S(=O)(=O)N2CCN(Cc3cccc(Br)c3)CC2)cc1,51.8*,0.3,-21.2,-0.1,6.7,14.2,
O=C(O)C1CC(O)CN1S(=O)(=O)c1ccc(Cl)c(Cl)c1 (stereo not given),65.5*,-0.5,10.0,0.1,-6.4,-10.1,
O=C1C2CCCN2C(=O)N1c1ccc(Br)cc1 (stereo not given),50.8*,0.4,-8.0,0.1,9.5,16.1,
O=c1[nH]c(N2CCCCC2)nc2c1CCN(Cc1ccccc1F)C2,10.6,0.0,8.1,0.1,nt,nt,
COc1cc(CO)ccc1OCc1cccc(F)c1,-21.7,-1.3,-43.5,0.0,nt,nt,
COC(=O)c1ccc(/C=N\NC(=O)CNc2ccc(C)cc2)cc1,1.0,1.1,-1.5,0.0,nt,nt,
CC(C)(C)c1ncn(-c2ccc(Nc3nccc(-c4cccc(N5CCOCC5)n4)n3)cc2)n1,12.9,-0.5,-3.2,0.2,nt,nt,
NC(=O)c1ccccc1Nc1cc(Br)ncc1C(F)F,0.5,1.0,-7.9,-0.1,nt,nt,
Cn1cccc1CN1CCN(C(=O)c2ccccc2F)CC1,54.0*,-0.4,7.5,-0.2,11.4,17.1,
Cc1cc(OCCOCCN2CCNCC2)ccc1Cl,68.3*,-1.7,-21.7,0.6,74.1*,18.8,AlphaScreen DR=>6.48
O=[N+]([O-])c1cccc(N(CC2CO2)S(=O)(=O)c2ccccc2)c1 (stereo not given),51.2*,0.2,-3.0,-0.1,-1.0,-8.6,
COc1cccc(CN2CCCC(C(=O)N3CCCCC3)C2)c1 (stereo not given),69.3*,-0.9,8.8,0.1,-13.1,-3.3,
Cc1ccc(S(=O)(=O)n2nc(C(F)(F)F)c3cnccc32)cc1,-11.9,-1.0,4.2,0.1,nt,nt,
Cn1c(SCC(=O)NC2CCCC2)nnc1-c1ccccc1,9.6,0.6,0.5,0.2,nt,nt,
CCc1ccc(CN2CCN(Cc3cccnc3)CC2)cc1,76.6*,-0.4,-0.9,0.0,1.6,-1.4,
CC(C(=O)c1ccc(-c2ccccc2)cc1)[n+]1ccccc1 (stereo not given),-9.8,0.3,17.9,-0.2,nt,nt,
COc1ccc2nc(-c3ccco3)c(-c3ccco3)nc2c1,51.5*,-1.7,-0.5,0.1,66.3*,18.8,AlphaScreen DR=>5.76
CC1CCC(N2CCN(Cc3ccc([N+](=O)[O-])cc3)CC2)CC1 (stereo not given),65.3*,-1.2,1.9,0.1,11.9,13.2,
Cc1cc(C)nc(SCc2nnc(SCC(=O)Nc3nccs3)o2)n1,72.4*,-0.1,4.2,-0.4,77.0*,30.8*,
COc1ccc(OC)c(CN2CCN(Cc3cccc(F)c3)CC2)c1,74.8*,0.2,-2.6,-0.1,3.3,19.7,
CCCCOc1ccc(C(=O)Nc2ccc3c4c(cccc24)C(=O)N3CC)cc1,3.5,0.7,9.2,0.1,nt,nt,
Cc1ccc(NC(=O)CC2S/C(=N\N=C3\CSC(=O)N3)NC2=O)cc1 (stereo not given),82.2*,0.7,-7.7,-0.3,68.0*,100.1*,
SMILES,MITF inh,GPR151 activ,TEAD-YAP block,FBW7 act,MITF inh conf,AS interf ctr,others
O=C(COC(=O)c1ccc(O)cc1)NC1CCCCC1,58.5*,0.0,11.4,-0.1,-2.5,4.7,
N#Cc1c(SCC(=O)O)nc2c(c1-c1ccco1)CCC2,60.2*,0.7,-6.4,-0.6,71.5*,20.0,AlphaScreen DR=>6.91
Cc1cc(OCCCCNCCO)ccc1C(C)C,61.9*,-1.1,2.5,0.1,-11.6,-2.8,
Cc1cc(O)c(C(=O)/C=C/c2ccccc2Br)c(=O)o1,-12.3,0.2,-2.2,0.0,nt,nt,
COC(=O)C1=C(C)N(C)C(=O)NC1c1ccc(OC)c(Br)c1 (stereo not given),16.2,1.5,1.8,0.2,nt,nt,
O=C(CNCc1cccnc1)Nc1ccccc1,40.2,-0.3,0.5,-0.2,nt,nt,
CN1C(=O)N(C)C2OC(C3OC4C(O3)N(C)C(=O)N4C)OC21 (stereo not given),54.7*,-0.2,1.9,0.1,8.4,11.0,
N#C/C(=C\c1c[nH]c2ccccc12)C(=O)N1CCc2ccccc2C1,-11.5,-0.7,-10.2,-0.1,nt,nt,
Cc1ccc(C(=O)Nc2ccc(O)cc2C(=O)O)cc1,22.4,-5.6,11.8,-0.4,nt,nt,
CCOc1ccccc1C(=O)Nc1ccc2c(c1)C(=O)Nc1ccccc1O2,52.8*,3.5,-1.9,-0.1,-7.3,-10.3,
Cc1ccc(S(=O)(=O)N2CC(O)CC2C(=O)O)cc1C (stereo not given),3.2,1.6,1.6,-0.1,nt,nt,
Cc1ccccc1/C=C1\N=C(c2cc(C3=N/C(=C/c4ccccc4C)C(=O)O3)cc(C3=N/C(=C/c4ccccc4C)C(=O)O3)c2)OC1=O,58.7*,0.2,-1.8,-0.3,45.7*,11.7,
CCc1ccc(NC(=O)C(=O)NCCC(C)C)cc1,1.0,0.4,-16.2,0.0,nt,nt,
Cc1ccc(OCCCCn2cncn2)c(I)c1,-18.6,1.2,-30.4,0.0,nt,nt,
CCOC(=O)c1c(-c2ccc(-c3ccccc3)cc2)csc1NC(=O)C(C)C,14.8,1.8,13.5,0.1,nt,nt,
Cc1ccc(N(C(=O)CC2CCCCC2)C2C=CS(=O)(=O)C2)cc1C (stereo not given),6.8,2.4,9.9,0.0,nt,nt,
CCC(=O)Nc1nc2c(s1)C(=O)CC(C(=O)NCc1ccco1)C2 (stereo not given),33.4,0.1,4.3,0.1,nt,nt,
CN1CCN(Cc2cn(-c3ccccc3)nc2-c2ccc3c(c2)OCCO3)CC1,77.3*,-0.4,-4.4,-0.1,9.3,11.7,
CCCS(=O)(=O)N1CCN(Cc2ccccc2OC)CC1,39.2,1.2,-10.3,-0.1,nt,nt,
CCOC(=O)C1=C(C)NC2=C(C(=O)C(C(=O)OCC)C(c3ccc(OC)cc3)C2)C1c1cc(OC)ccc1OC (stereo not given),115.9*,0.4,0.0,-0.2,-10.1,-6.9,
O=C(N/N=C\c1ccc(Br)cc1)c1cc([N+](=O)[O-])cc([N+](=O)[O-])c1,2.9,-0.7,-2.8,-0.1,nt,nt,
O=C(O)c1ccc(CS(=O)(=O)c2ccccc2)o1,55.9*,0.1,5.9,-0.7,74.2*,13.5,AlphaScreen DR=>6.48
CCc1ccc(NC(=O)CSC2=C(C#N)C(c3cccs3)C(C(=O)Nc3ccccc3)=C(C)N2)cc1 (stereo not given),57.0*,-0.5,11.0,0.1,3.2,1.8,
CC(=O)c1ccc(NC=C(S(=O)(=O)c2ccccc2)S(=O)(=O)c2ccccc2)cc1,17.7,-1.4,-10.1,0.1,nt,nt,
COc1cc(COc2ccc3c4c(c(=O)oc3c2)CCCC4)cc(OC)c1OC,57.0*,1.2,-10.4,-0.1,10.2,4.8,
CC(=O)Nc1ccc(CN(CCN(C)C)Cc2ccccc2)cc1,59.5*,0.2,2.5,0.3,-3.5,0.1,
CC[C@@H]1NC(=O)[C@H]2CN(C(=O)NC3CCCCC3)CCN2C1=O,83.4*,-0.7,4.2,0.0,71.4*,-10.4,AlphaScreen DR=>6.48
CCNS(=O)(=O)c1ccc(Cl)c(Cl)c1,56.4*,-0.5,3.5,0.0,-1.6,5.3,
c1ccc(-c2ccccc2OCCCCN2CCOCC2)cc1,77.3*,1.9,-3.2,-0.3,-9.6,-4.0,
CCN1CCN(CCCOc2cc(C)c(Cl)cc2C)CC1,64.3*,-0.9,1.6,0.2,2.8,10.5,
